Results filed as inconclusive are left out. Calls of active or inactive are those of the source. Unless noted, the call rests on the fitted dose curve; in most records, active means well fitted curve in the direction sought with a large enough effect in the repeat runs; inconclusive means weak or mixed curves; inactive means no such curve, though single readings can be large; an effect the other way counts as inactive or inconclusive.
Legend:
[1] = qHTS assay to identify small molecule antagonists of the thyroid receptor (TR) signaling pathway - cell viability counter screen (AID 743064); further: nearly all actives have a fitted effect of over 50% in size
Summary of the method: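 In rat pituitary GH3.TRE-Luc reporter cells co-exposed to compound and 1 nM T3 for 23.5 h, cytotoxicity was assessed with CellTiter-Fluor in the same wells, read by fluorescence.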

[2] = qHTS assay to identify small molecule antagonists of the thyroid receptor (TR) signaling pathway (AID 743065); further: series mostly up to about 70 µM; nearly all actives have a fitted effect of over 55% in size
Summary of the method: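 GH3.TRE-Luc rat pituitary cells (two TREs driving luciferase) were dosed with compound, then stimulated with 1 nM T3 (final) for 23.5 h at 37 C. ONE-Glo luminescence was the read-out, with CellTiter-Fluor fluorescence as the cytotoxicity counter-screen.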

[3] = test system: thyroid hormone receptor (rat, GH3 cells); assay: qHTS assay to identify small molecule agonists of the thyroid receptor (TR) signaling pathway (AID 743066; calls by dose curve)
[4] = qHTS assay to identify small molecule antagonists of the estrogen receptor alpha (ER-alpha) signaling pathway - cell viability counter screen (AID 743074; calls by dose curve; further: nearly all actives have a fitted effect of over 45% in size)
[5] = qHTS assay to identify small molecule antagonists of the estrogen receptor alpha (ER-alpha) signaling pathway using the BG1 cell line - cell viability counter screen (AID 743081);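 further: compound given together with 17beta-estradiol as the ER stimulus; series mostly up to about 70 µM; nearly all actives have a fitted effect of over 45% in size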
Aromatase (Homo sapiens) = Aromatase (Homo sapiens) (UniProt P11511); assay: qHTS assay to identify aromatase inhibitors (AID 743083); further: series mostly up to about 70 µM; nearly all actives have a fitted effect of over 55% in size
[6] = qHTS assay to identify aromatase inhibitors - cell viability counter screen (AID 743084);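 further: cells stimulated with testosterone during compound exposure; nearly all actives have a fitted effect of over 55% in size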
[7] = target: Aryl hydrocarbon receptor (Homo sapiens) (UniProt P35869); assay: qHTS assay to identify small molecule that activate the aryl hydrocarbon receptor (AhR) signaling pathway (AID 743085);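 further: HG2L7.5c1 human HepG2 liver cells with stably integrated DRE-driven firefly reporter; series mostly up to about 70 µM; nearly all actives have a fitted effect of over 15% in size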
Summary of the method: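 AhR agonist activity is inferred from enhanced light output of a DRE-controlled firefly luciferase reporter in HepG2 cells, measured with ONE-Glo following 24 h treatment at 37C.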

[8] = qHTS assay to identify small molecule that activate the aryl hydrocarbon receptor (AhR) signaling pathway - cell viability counter screen (AID 743086);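 further: HepG2 liver cells carrying the AhR DRE luciferase reporter; series mostly up to about 70 µM; nearly all actives have a fitted effect of over 45% in size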
Summary of the method: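 HepG2-AhR-luc (HG2L7.5c1) cells, 4000/well, treated 24 h at 37 C with compound; viability measured as CellTiter-Fluor fluorescence after 30 min in the same wells as the luciferase read.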

[9] = target: Peroxisome proliferator-activated receptor gamma (Homo sapiens) (UniProt P37231); assay: qHTS assay to identify small molecule agonists of the peroxisome proliferator-activated receptor gamma (PPARg) signaling pathway (AID 743094; active means well fitted activation curve with a large enough effect in the signal ratio in the repeat runs, not every such curve was filed as active; the % refers to the signal ratio)
Summary of the method: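 Reporter activation was scored by fluorescence of cleaved LiveBLAzer B/G substrate (1 h, room temperature) in PPARg-bla HEK293H cells previously treated 17 h at 37C with DMSO-dissolved compounds.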

[10] = target: Peroxisome proliferator-activated receptor gamma (Homo sapiens) (UniProt P37231); assay: qHTS assay to identify small molecule antagonists of the peroxisome proliferator-activated receptor gamma (PPARg) signaling pathway (AID 743191; calls by dose curve; further: series mostly up to about 63 µM; nearly all actives have a fitted effect of over 30% in size)
Summary of the method: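 GeneBLAzer PPARg UAS-bla HEK293H cells, 5 h post-plating, exposed to compounds 17 h at 37C. LiveBLAzer B/G FRET substrate added for 1 h at room temperature; beta-lactamase reporter read by fluorescence intensity.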

[11] = qHTS assay to identify small molecule antagonists of the peroxisome proliferator-activated receptor gamma (PPARg) signaling pathway - cell viability counter screen (AID 743194); further: nearly all actives have a fitted effect of over 55% in size
Summary of the method: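 Cytotoxicity counter screen in PPARg-bla HEK293H cells, same wells as reporter assay. Compounds plus 50 nM rosiglitazone (final) for 17 h at 37 C, then viability read by CellTiter-Glo luminescence.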

[12] = qHTS assay for small molecule agonists of the antioxidant response element (ARE) signaling pathway (AID 743202; active means well fitted activation curve with a large enough effect in the signal ratio in the repeat runs, not every such curve was filed as active; the % refers to the signal ratio)
Summary of the method: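 HepG2 ARE-bla cells; 16 h treatment at 37 C; FRET-based beta-lactamase fluorescence read after 2 h substrate incubation at room temperature.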

[13] = qHTS assay for small molecule activators of the heat shock response signaling pathway - cell viability counter screen (AID 743209); further: nearly all actives have a fitted effect of over 50% in size
Summary of the method: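 Viability of HSE-bla HeLa cells is measured with CellTiter-Glo in the wells already used for the reporter read. Compound exposure lasts 5 h at 37 C, and luminescence is read after 30 min at room temperature.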

[14] = qHTS assay for small molecule activators of the heat shock response signaling pathway (AID 743210; active means well fitted activation curve with a large enough effect in the signal ratio in the repeat runs, with a control signal flat, not every such curve was filed as active; the % refers to the signal ratio;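 further: HeLa cells with beta-lactamase reporter driven by heat shock elements; series mostly up to about 63 µM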)
Summary of the method: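 Following overnight attachment, HSE-bla HeLa cells received test compounds for 5 h at 37 C; beta-lactamase activity was then detected via FRET substrate fluorescence.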

[15] = qHTS assay for small molecule agonists of the antioxidant response element (ARE) signaling pathway - cell viability counter screen (AID 743203; calls by dose curve; further: nearly all actives have a fitted effect of over 55% in size)
Summary of the method: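 Viability counter screen: stably transfected ARE-bla HepG2 line, 16 hrs compound exposure at 37C/5% CO2, ATP-based CellTiter-Glo luminescence measured in the reporter wells.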

[16] = target: Estrogen receptor (Homo sapiens) (UniProt P03372); assay: qHTS assay to identify small molecule antagonists of the estrogen receptor alpha (ER-alpha) signaling pathway (AID 743069; active means well fitted curve in the direction sought with a large enough effect in the signal ratio in the repeat runs, not every such curve was filed as active; the % refers to the signal ratio)
Summary of the method: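 In this cell-based reporter format, GripTite HEK293 cells harbouring ER-alpha-UAS-bla were grown overnight with 2% charcoal-stripped FBS, dosed with DMSO-dissolved compounds, then challenged with 17beta-estradiol. After 18 hr at 37C, beta-lactamase activity was detected by FRET fluorescence.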

[17] = target: Estrogen receptor (Homo sapiens) (UniProt P03372); assay: qHTS assay to identify small molecule agonists of the estrogen receptor alpha (ER-alpha) signaling pathway (AID 743075; calls by dose curve)
[18] = target: Estrogen receptor (Homo sapiens) (UniProt P03372); assay: qHTS assay to identify small molecule agonists of the estrogen receptor alpha (ER-alpha) signaling pathway using the BG1 cell line (AID 743079); further: nearly all actives have a fitted effect of over 20% in size
[19] = qHTS assay to identify small molecule antagonists of the estrogen receptor alpha (ER-alpha) signaling pathway using the BG1 cell line (AID 743080; calls by dose curve;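 further: BG1 cells stimulated with 17beta-estradiol alongside compound; series mostly up to about 70 µM; nearly all actives have a fitted effect of over 25% in size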)
Summary of the method: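 Luminescence from a 4×ERE-luciferase reporter in BG1-Luc-4E2 cells served as read-out. Cells, pre-cultured 5 days in stripped-serum phenol-red-free medium, were exposed to compound with 17beta-estradiol co-stimulation for 21.5 h at 37 C.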
On the % scale 0 is the no-effect control and ±100 the full control effect.

Sequence of Aryl hydrocarbon receptor (Homo sapiens) (P35869 whole entry, looked up): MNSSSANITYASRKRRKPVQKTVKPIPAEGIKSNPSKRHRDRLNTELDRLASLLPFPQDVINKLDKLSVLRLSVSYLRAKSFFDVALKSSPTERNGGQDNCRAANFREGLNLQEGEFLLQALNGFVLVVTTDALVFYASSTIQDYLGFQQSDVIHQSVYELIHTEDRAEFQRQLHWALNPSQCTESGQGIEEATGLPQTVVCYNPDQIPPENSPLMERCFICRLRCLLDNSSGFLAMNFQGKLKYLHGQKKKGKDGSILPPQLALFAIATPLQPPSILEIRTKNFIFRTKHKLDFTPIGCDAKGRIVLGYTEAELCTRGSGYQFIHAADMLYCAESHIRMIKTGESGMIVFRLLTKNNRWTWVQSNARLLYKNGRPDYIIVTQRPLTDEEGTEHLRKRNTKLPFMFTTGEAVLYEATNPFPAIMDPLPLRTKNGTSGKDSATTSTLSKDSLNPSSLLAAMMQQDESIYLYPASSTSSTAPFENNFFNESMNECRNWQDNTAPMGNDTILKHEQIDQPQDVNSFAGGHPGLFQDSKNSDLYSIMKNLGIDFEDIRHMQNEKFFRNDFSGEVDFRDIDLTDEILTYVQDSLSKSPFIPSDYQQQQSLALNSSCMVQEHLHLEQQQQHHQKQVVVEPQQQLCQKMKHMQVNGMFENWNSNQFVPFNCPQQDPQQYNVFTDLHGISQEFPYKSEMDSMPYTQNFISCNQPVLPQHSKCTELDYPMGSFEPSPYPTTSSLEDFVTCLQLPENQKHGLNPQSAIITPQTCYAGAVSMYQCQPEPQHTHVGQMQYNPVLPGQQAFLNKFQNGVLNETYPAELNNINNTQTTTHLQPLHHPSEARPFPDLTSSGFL
Sequence of Estrogen receptor (Homo sapiens) (P03372 whole entry, looked up): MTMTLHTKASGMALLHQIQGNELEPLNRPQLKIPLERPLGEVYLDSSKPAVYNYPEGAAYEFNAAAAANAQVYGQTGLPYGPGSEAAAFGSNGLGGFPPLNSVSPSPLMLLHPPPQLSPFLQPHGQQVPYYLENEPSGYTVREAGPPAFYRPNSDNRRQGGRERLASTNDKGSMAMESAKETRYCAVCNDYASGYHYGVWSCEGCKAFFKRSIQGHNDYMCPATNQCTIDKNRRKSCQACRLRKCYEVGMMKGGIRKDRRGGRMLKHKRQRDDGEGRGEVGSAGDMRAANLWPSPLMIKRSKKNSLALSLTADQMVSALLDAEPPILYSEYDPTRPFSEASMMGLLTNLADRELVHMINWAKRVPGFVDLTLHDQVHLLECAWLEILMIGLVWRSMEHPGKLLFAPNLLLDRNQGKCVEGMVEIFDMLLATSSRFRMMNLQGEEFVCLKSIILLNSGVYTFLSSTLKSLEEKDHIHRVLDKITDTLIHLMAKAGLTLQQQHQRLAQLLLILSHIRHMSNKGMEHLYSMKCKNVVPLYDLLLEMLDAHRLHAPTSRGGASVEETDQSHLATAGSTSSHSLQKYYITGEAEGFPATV
Sequence of Aromatase (Homo sapiens) (P11511 whole entry, looked up): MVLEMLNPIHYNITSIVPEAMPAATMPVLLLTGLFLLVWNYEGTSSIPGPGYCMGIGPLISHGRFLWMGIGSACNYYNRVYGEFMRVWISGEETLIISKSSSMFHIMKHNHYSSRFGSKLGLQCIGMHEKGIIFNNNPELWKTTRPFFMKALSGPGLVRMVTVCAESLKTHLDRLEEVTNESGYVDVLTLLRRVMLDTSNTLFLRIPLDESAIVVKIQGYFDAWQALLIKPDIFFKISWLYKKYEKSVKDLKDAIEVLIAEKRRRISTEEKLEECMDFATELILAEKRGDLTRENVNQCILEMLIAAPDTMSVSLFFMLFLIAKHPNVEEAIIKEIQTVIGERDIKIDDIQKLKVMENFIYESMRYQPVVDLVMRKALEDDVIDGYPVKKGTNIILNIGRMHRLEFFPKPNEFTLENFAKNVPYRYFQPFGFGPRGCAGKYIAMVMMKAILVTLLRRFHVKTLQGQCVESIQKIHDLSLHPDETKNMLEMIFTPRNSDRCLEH
Sequence of Peroxisome proliferator-activated receptor gamma (Homo sapiens) (P37231 whole entry, looked up): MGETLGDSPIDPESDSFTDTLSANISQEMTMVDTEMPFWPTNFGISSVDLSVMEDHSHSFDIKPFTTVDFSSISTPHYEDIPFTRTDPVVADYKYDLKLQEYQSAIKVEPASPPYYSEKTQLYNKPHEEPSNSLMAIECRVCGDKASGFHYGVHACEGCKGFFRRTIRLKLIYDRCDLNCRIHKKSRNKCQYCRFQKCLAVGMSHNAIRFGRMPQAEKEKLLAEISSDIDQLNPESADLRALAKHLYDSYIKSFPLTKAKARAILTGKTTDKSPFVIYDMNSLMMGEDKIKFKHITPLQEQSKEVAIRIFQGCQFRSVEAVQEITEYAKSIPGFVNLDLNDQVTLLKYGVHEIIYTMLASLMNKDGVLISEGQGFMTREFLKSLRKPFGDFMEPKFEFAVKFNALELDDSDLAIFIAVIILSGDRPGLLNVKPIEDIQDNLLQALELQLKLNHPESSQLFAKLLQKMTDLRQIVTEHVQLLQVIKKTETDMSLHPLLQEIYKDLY

CO[Si](CCCn1c(=O)n(CCC[Si](OC)(OC)OC)c(=O)n(CCC[Si](OC)(OC)OC)c1=O)(OC)OC
inactive: Potency [1] | Potency [2] | outcome [3] | outcome [4] | Potency [5] | outcome (Aromatase (Homo sapiens)) | Potency [6] | Potency [7] | Potency [8] | Potency [9] | outcome [10] | outcome [11] | Potency [12] | Potency [13] | outcome [14]

Cc1ccc(C(C)NC(=O)[C@@H](NC(=O)OC(C)C)C(C)C)cc1 (stereo partly drawn)
inactive: Potency [1] | Potency [2] | outcome [3] | outcome [4] | Potency [5] | outcome (Aromatase (Homo sapiens)) | Potency [6] | Potency [7] | Potency [8] | Potency [9] | outcome [11] | Potency [12] | Potency [13] | outcome [14]

CCCCCCCCCCCCCBr
inactive: Potency [1] | Potency [2] | outcome [3] | outcome [4] | Potency [5] | outcome (Aromatase (Homo sapiens)) | Potency [6] | Potency [7] | Potency [9] | outcome [10] | outcome [11] | Potency [12] | outcome [15] | Potency [13] | outcome [14]

CO[C@@]1(NC(=O)Cc2cccs2)C(=O)N2C(C(=O)O)=C(COC(N)=O)CS[C@@H]21
inactive: Potency [1] | outcome [3] | outcome [16] | outcome [4] | Potency [17] | Potency [18] | outcome [19] | Potency [5] | outcome (Aromatase (Homo sapiens)) | Potency [6] | Potency [7] | Potency [8] | Potency [9] | outcome [10] | outcome [11] | Potency [12] | outcome [15] | Potency [13] | outcome [14]

OCCN1CCOCC1
inactive: Potency [1] | Potency [2] | outcome [3] | Potency [17] | Potency [18] | outcome [19] | Potency [5] | outcome (Aromatase (Homo sapiens)) | Potency [6] | Potency [7] | Potency [8] | Potency [9] | outcome [10] | outcome [11] | Potency [12] | outcome [15] | Potency [13] | outcome [14]

CC(C)=CCC/C(C)=C/COC=O
inactive: Potency [1] | Potency [2] | outcome [3] | outcome [4] | Potency [5] | outcome (Aromatase (Homo sapiens)) | Potency [6] | Potency [7] | Potency [8] | Potency [9] | outcome [10] | outcome [11] | Potency [12] | outcome [15] | Potency [13] | outcome [14]

Cc1ccc(C)c([N+](=O)[O-])c1
inactive: Potency [1] | Potency [2] | outcome [3] | outcome [4] | Potency [5] | outcome (Aromatase (Homo sapiens)) | Potency [6] | Potency [7] | Potency [8] | Potency [9] | outcome [10] | outcome [11] | Potency [13] | outcome [14]

C=C(C)[C@@H]1CC=C(C)C(=O)C1
inactive: Potency [1] | Potency [2] | outcome [3] | outcome [4] | Potency [5] | outcome (Aromatase (Homo sapiens)) | Potency [6] | Potency [7] | Potency [9] | Potency [12] | outcome [15] | Potency [13] | outcome [14]

C/C=C(\C)C(=O)OCCc1ccccc1
inactive: Potency [1] | Potency [2] | outcome [3] | outcome [4] | Potency [5] | outcome (Aromatase (Homo sapiens)) | Potency [6] | Potency [7] | Potency [8] | Potency [9] | outcome [11] | Potency [12] | outcome [15] | Potency [13] | outcome [14]

O=C(O)CSCC(=O)NC1CCSC1=O (stereo not drawn)
inactive: Potency [1] | Potency [2] | outcome [3] | outcome [4] | Potency [5] | outcome (Aromatase (Homo sapiens)) | Potency [6] | Potency [7] | Potency [8] | Potency [9] | outcome [10] | outcome [11] | Potency [12] | outcome [15] | Potency [13] | outcome [14]

CCCCOC(=O)C(C)O (stereo not drawn)
inactive: Potency [1] | outcome [3] | outcome [16] | outcome [4] | Potency [17] | Potency [18] | outcome [19] | Potency [5] | outcome (Aromatase (Homo sapiens)) | Potency [6] | Potency [7] | Potency [8] | Potency [9] | outcome [10] | Potency [12] | Potency [13] | outcome [14]

N[C@@H](Cc1ccc(O)cc1)C(=O)O
inactive: Potency [1] | Potency [2] | outcome [3] | outcome [4] | Potency [5] | outcome (Aromatase (Homo sapiens)) | Potency [6] | Potency [7] | Potency [8] | Potency [9] | activity change, negative = cytotoxicity [11] 3.31% [at 13.2 µM] | activation [12] -7.61% [at 8.36 µM] | activity change, negative = cytotoxicity [13] -1.43% [at 13.2 µM] | activation [14] 0.612% [at 13.2 µM]

c1ccc2c(CC3=NCCN3)cccc2c1
inactive: Potency [1] | Potency [2] | outcome [3] | outcome [4] | outcome [19] | Potency [5] | outcome (Aromatase (Homo sapiens)) | Potency [6] | Potency [8] | Potency [9] | outcome [10] | outcome [11] | Potency [12] | outcome [15] | Potency [13] | outcome [14]

C=CCCCCCCCC
inactive: Potency [1] | Potency [2] | outcome [3] | outcome [4] | Potency [5] | outcome (Aromatase (Homo sapiens)) | Potency [6] | Potency [7] | Potency [8] | Potency [9] | outcome [10] | outcome [11] | Potency [12] | outcome [15] | Potency [13] | outcome [14]

— PubChem BioAssay (Tox21)
